Bioassay records as filed in PubChem.
Shown are actives, neighbours in structure and some others; about 19% of the full set was active somewhere.
AMA1-RON2 inh = inhibitors of Plasmodium falciparum AMA1-RON2 interaction; AID 720542; actives 0.2% (n = 360,000); AlphaScreen AMA1-biotinylated RON2 peptide binding; Potency, µM (top dose mostly 58.2 µM), hits mostly inhibitors; further: nearly all actives have a fitted effect of over 45% in size
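AMA1 (3D7) with his tag at 25 nM final met compounds first, then biotinylated RON2 peptide at 25 nM; detection used donor plus acceptor beads, 10 µg/mL apiece, read by AlphaScreen after 30 min at room temperature.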
Pf growth 96h = P. falciparum growth inhibition at 96 hours; P. falciparum luciferase reporter growth, 96 h; Potency, µM (series often up to 28.7 µM), usual class: inhibitors; actives 6.9% (n = 320,000)
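Infected RBCs, 2% Hct / 0.05% parasitemia final; luciferase-reporter P. falciparum; cpd 96 h, 37 C, 5% CO2; luciferase detection reagent; luminescence.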
Cycloheximide cs = affects cycloheximide protein synthesis inhibition readout, counter-screen | cell reporter, cycloheximide protein synthesis inhibition counterscreen | max response, % | actives 12% (n = 300,000) | AID 2314; in the data active means max response mostly above about 13%, no sharp cut-off; inactive means mostly below about 14%; further: read at 38.3 µM for the half of the compounds with a filed dose
SARS PLpro yeast = blocks SARS-CoV papain-like protease in a yeast assay | S. cerevisiae expressing SARS-CoV PLpro, growth rescue | actives 0.19% (n = 330,000) | Potency, µM (top dose mostly 32.9 µM), actives largely listed as activators; calls by dose curve; further: nearly all actives have a fitted effect of over 55% in size
Pf growth 48h = inhibits P. falciparum growth in the first generation, 48 h. Potency, µM (highest dose often 28.7 µM), actives largely listed as inhibitors. actives 5.9% (n = 310,000). P. falciparum luciferase growth in erythrocytes, 48 h. AID 504832
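Growth was read as firefly luciferase luminescence after a 48 h, 37 C, 5% CO2 exposure of compounds to reporter-bearing P. falciparum cultures (0.1% parasitemia, 2% hematocrit final) in Albumax-supplemented RPMI 1640.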
Shiga toxin inh = Shiga toxin inhibition. Vero cells, Shiga toxin protein synthesis inhibition reporter. inhibition, % at 38.7 µM. actives 9.2% (n = 290,000). AID 2315; in the data active means inhibition mostly above about 28%, no sharp cut-off; inactive means mostly below about 43%
Numbers stand for hits; [ ] = dose if it differs, or a comment. Unless noted, the call rests on the fitted dose curve; in most records, active means well fitted curve in the direction sought with a large enough effect; inconclusive means small, poorly fitted or top-dose-only effect, or another doubt; inactive means no such curve, though single readings can be large; an effect the other way counts as inactive or inconclusive.

For O=C(O)COc1ccccc1/C=N/NC(=O)CSc1nc2ccccc2s1 the results were AMA1-RON2 inh inactive, Pf growth 96h inactive, Cycloheximide cs inactive, SARS PLpro yeast inactive, Pf growth 48h inactive and Shiga toxin inh inactive.
Cc1ccc(CC(NC(=O)c2ccccc2)C(=O)NCC(=O)O)cc1 (stereo not given) was read as AMA1-RON2 inh inactive, Cycloheximide cs inactive, SARS PLpro yeast inactive, Pf growth 48h inactive and Shiga toxin inh inactive.
Cc1cc(C)cc(C(O)c2ncc(-c3ccccc3Cl)[nH]2)c1 (stereo not given) was read as AMA1-RON2 inh inactive.
`COc1cc(/C=N/Nc2nc3ccccc3s2)cc([N+](=O)[O-])c1O` gave AMA1-RON2 inh inactive, Pf growth 96h inactive, Cycloheximide cs 19, SARS PLpro yeast inactive, Pf growth 48h inactive and Shiga toxin inh 56.
`O=C(NCC(c1ccccc1)N1CCCC1)C1CCN(C(=O)Nc2ccccc2)CC1` (stereo not given) gave AMA1-RON2 inh inactive, Pf growth 96h inconclusive, SARS PLpro yeast inactive and Pf growth 48h inconclusive.
Cc1c(Cl)c([N+](=O)[O-])nn1CCCC(=O)NC1CCCCC1 was read as AMA1-RON2 inh inactive, Pf growth 96h inactive[5.75 µM], Cycloheximide cs inactive, SARS PLpro yeast inactive, Pf growth 48h inactive and Shiga toxin inh inactive.
`Oc1ccc(Br)cc1CN1CCCCCCC1` gave AMA1-RON2 inh inactive, Cycloheximide cs inactive, SARS PLpro yeast inactive, Pf growth 48h 1.7µM and Shiga toxin inh inactive.
CCc1cccc(C)c1NC(=O)COC(=O)c1c2c(nc3ccccc13)/C(=C\c1cccs1)CCC2 was read as AMA1-RON2 inh inactive, Pf growth 96h 10.4µM, Cycloheximide cs inactive, SARS PLpro yeast inactive, Pf growth 48h 13.1µM and Shiga toxin inh inactive.
Oc1ccc(C[C@@H]2CNCCN2CCC23CC4CC(CC(C4)C2)C3)cc1 was read as AMA1-RON2 inh inactive, Pf growth 96h 2.08µM, SARS PLpro yeast inactive and Pf growth 48h 10.4µM.
O=C([C@@H]1CCCN1C1=NS(=O)(=O)c2ccccc21)N1CCN(c2ccccc2)CC1 was read as AMA1-RON2 inh inactive.
Screening COc1ccc(/C=C/C(=O)c2nc3ccccc3n2CC(=O)c2ccc(OC)cc2)cc1 returned AMA1-RON2 inh inactive, Pf growth 96h inactive, Cycloheximide cs inactive, SARS PLpro yeast inactive, Pf growth 48h 10µM and Shiga toxin inh inactive.
`Cn1cc(Cl)c(C(=O)N/N=C/c2ccc(OS(=O)(=O)c3ccccc3)cc2)n1` gave AMA1-RON2 inh inactive, Pf growth 96h 9.28µM, Cycloheximide cs inactive, SARS PLpro yeast inactive, Pf growth 48h inconclusive and Shiga toxin inh inactive.
Screening CCOC(=O)C1CCN(C(=O)c2cc3c(=O)n4ccccc4nc3s2)CC1 returned AMA1-RON2 inh inactive, Pf growth 96h inconclusive, Cycloheximide cs 23, SARS PLpro yeast inactive, Pf growth 48h inactive and Shiga toxin inh inactive.
Cc1ccc(CNC(=O)CN2C(=O)CSc3ccc(S(=O)(=O)N4CCC(C)CC4)cc32)cc1 was read as AMA1-RON2 inh inactive, Pf growth 96h inconclusive, Cycloheximide cs inactive, SARS PLpro yeast inactive, Pf growth 48h inconclusive and Shiga toxin inh inactive.
`COc1ccccc1C(CNC(=O)c1ccco1)N1CCCC1` (stereo not given) gave AMA1-RON2 inh inactive, Pf growth 96h inactive, SARS PLpro yeast inactive and Pf growth 48h inactive.
C[C@@H]1CN([C@H](C)CO)S(=O)(=O)c2ccc(Br)cc2O[C@H]1CN(C)S(C)(=O)=O was read as AMA1-RON2 inh inactive.
Screening O=[N+]([O-])c1ccc(SCc2ccncc2)nc1 returned AMA1-RON2 inh inactive, Pf growth 96h inactive, Cycloheximide cs inactive, SARS PLpro yeast inactive, Pf growth 48h inactive and Shiga toxin inh inactive.
`O=C(N/N=C/c1ccccc1)c1cc(-c2ccc3c(c2)OCO3)n[nH]1` gave AMA1-RON2 inh inactive, Pf growth 96h inactive, Cycloheximide cs 14, SARS PLpro yeast inactive, Pf growth 48h inactive and Shiga toxin inh inactive.
For COC(=O)c1ccc(Cn2cc(/C=C\[N+](=O)[O-])c3ccccc32)o1 the results were AMA1-RON2 inh inactive, Pf growth 96h inconclusive, Cycloheximide cs inactive, SARS PLpro yeast inactive and Pf growth 48h 4.7µM.
For O=C1C2C3C=CC(C3)C2C(=O)N1c1ccc(-c2nc3ccccc3o2)cc1 (stereo not given) the results were AMA1-RON2 inh inactive, Pf growth 96h inactive, Cycloheximide cs 28.9, SARS PLpro yeast inactive, Pf growth 48h inactive and Shiga toxin inh inactive.
For CCOC(=O)/C(=N/Nc1ccc(C)cc1)S(=O)(=O)c1ccc(Cl)cc1 the results were AMA1-RON2 inh inactive, Cycloheximide cs 23, SARS PLpro yeast inactive, Pf growth 48h inactive and Shiga toxin inh inactive.
Screening COc1ccc(S(=O)(=O)Nc2ccc3c(c2)C(=O)N([C@H](C)CO)C[C@H](C)[C@@H](CN(C)S(=O)(=O)c2cn(C)cn2)OCCCC[C@H](C)O3)cc1 returned AMA1-RON2 inh inactive.
Screening O=C(CCSc1ccc(Cl)cc1)NC1CCCC1 returned AMA1-RON2 inh inactive, Pf growth 96h 5.9µM, Cycloheximide cs inactive, SARS PLpro yeast inactive, Pf growth 48h inactive and Shiga toxin inh inactive.
For Cc1ccc(N2C(=O)c3ccccc3C2Nc2ccccc2F)nc1 (stereo not given) the results were AMA1-RON2 inh inactive, Pf growth 96h inconclusive, Cycloheximide cs 32, SARS PLpro yeast inactive and Shiga toxin inh 55.
For Cn1c(=O)n(CC(N)=O)c(=O)c2c1nc(Br)n2Cc1ccccc1 the results were AMA1-RON2 inh inactive, Pf growth 96h 2.1µM, Cycloheximide cs inactive, SARS PLpro yeast inactive, Pf growth 48h inactive and Shiga toxin inh inactive.
Screening COc1ccc2c(C)cc(SCC(=O)c3ccc4c(c3)OCO4)nc2c1 returned AMA1-RON2 inh inactive, Pf growth 96h inconclusive, Cycloheximide cs inactive, SARS PLpro yeast inactive, Pf growth 48h inconclusive and Shiga toxin inh inactive.
For O=C(Nc1ccccc1OC(F)F)c1ccc(F)cc1 the results were AMA1-RON2 inh inactive, Pf growth 96h inactive, Cycloheximide cs inactive, SARS PLpro yeast inactive, Pf growth 48h inactive and Shiga toxin inh inactive.
For Cc1nn(-c2ccccc2)c(C)c1-c1cc(C(=O)N/N=C/c2cccnc2)[nH]n1 the results were Pf growth 96h inactive, Cycloheximide cs inactive, SARS PLpro yeast inactive, Pf growth 48h inactive and Shiga toxin inh inactive.
Screening COc1cnn(-c2cccc(C)c2)c(=O)c1Cl returned AMA1-RON2 inh inactive, Pf growth 96h inactive, Cycloheximide cs 19, SARS PLpro yeast inactive, Pf growth 48h inactive and Shiga toxin inh inactive.
Screening CC(NC(=O)c1ccc(OC2CCN(Cc3ccccn3)CC2)cc1)c1nccs1 (stereo not given) returned AMA1-RON2 inh inactive, Pf growth 96h 13µM, Cycloheximide cs inactive, SARS PLpro yeast inactive, Pf growth 48h inactive and Shiga toxin inh inactive.
CC(C)Cn1c(=O)oc2ccccc21 was read as AMA1-RON2 inh inactive, Pf growth 96h inactive, Cycloheximide cs inactive, SARS PLpro yeast inactive, Pf growth 48h inactive and Shiga toxin inh inactive.
`COc1ccccc1C(=O)Nc1nc2ccc(S(C)(=O)=O)cc2s1` gave AMA1-RON2 inh inactive, Pf growth 96h inactive, Cycloheximide cs 17, SARS PLpro yeast inactive, Pf growth 48h inactive and Shiga toxin inh active.
